± gives the standard deviation of the averaged measurements.
Key:
Test in all cases: promoter activity interaction Z-score (Lux/OD deviation from empty-vector control); higher = stronger promoter induction by the compound
[1] = system: E. coli BW25113 ompFp lux reporter
Summary of the method: (§1)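 E. coli BW25113 (wild type or marA, soxS or rob deletion) carrying low-copy luxCDABE promoter reporters grew in 40 µl LB Lennox in 384-well plates at 37°C. Each compound was tested at four 1:2 dilutions in biological duplicates. OD600 and luminescence were read every 30 min for 12 h. Areas were taken over 0–8 h (wild type) or 1–9 h (mutants), and wells below 10% of median growth area were removed. The score is the Z-transformed residual of growth-normalised luminescence fitted against the empty-vector control.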

[2] = system: E. coli BW25113 robp lux reporter
Summary of the method: as §1

[3] = system: E. coli BW25113 soxSp lux reporter
Summary of the method: as §1

[4] = system: E. coli BW25113 tolCp lux reporter
Summary of the method: as §1

[5] = system: E. coli BW25113 acrABp lux reporter
Summary of the method: as §1

[6] = system: E. coli BW25113 marRABp lux reporter
Summary of the method: as §1

[7] = system: E. coli BW25113 micFp lux reporter
Summary of the method: as §1

[8] = 0.26 µg/ml, genetic background: Δrob
[9] = 0.26 µg/ml, genetic background: ΔsoxS
[10] = 0.52 µg/ml, genetic background: wild type
[11] = 0.52 µg/ml, genetic background: ΔmarA
[12] = 0.52 µg/ml, genetic background: Δrob
[13] = 0.52 µg/ml, genetic background: ΔsoxS
[14] = 0.13 µg/ml, genetic background: wild type
[15] = 0.13 µg/ml, genetic background: ΔmarA
[16] = 0.13 µg/ml, genetic background: Δrob
[17] = 0.13 µg/ml, genetic background: ΔsoxS
[18] = 0.26 µg/ml, genetic background: wild type
[19] = 0.26 µg/ml, genetic background: ΔmarA
[20] = 1.9 µg/ml, genetic background: wild type
[21] = 1.9 µg/ml, genetic background: ΔmarA
[22] = 1.9 µg/ml, genetic background: Δrob
[23] = 1.9 µg/ml, genetic background: ΔsoxS
[24] = 3.7 µg/ml, genetic background: wild type
[25] = 3.7 µg/ml, genetic background: ΔmarA
[26] = 3.7 µg/ml, genetic background: Δrob
[27] = 3.7 µg/ml, genetic background: ΔsoxS
[28] = 7.4 µg/ml, genetic background: wild type
[29] = 7.4 µg/ml, genetic background: ΔmarA
[30] = 7.4 µg/ml, genetic background: Δrob
[31] = 7.4 µg/ml, genetic background: ΔsoxS

In the case of `CNC(C)C1CCC(N)C(OC2C(N)CC(N)C(OC3OCC(C)(O)C(NC)C3O)C2O)O1` (configuration not stated) [Gentamicin], the “promoter activity interaction Z-score” value [1, 8] is reported as -0.00259 ± 0.23, the “promoter activity interaction Z-score” value [1, 9] is reported as 0.504 ± 0.56 and the “promoter activity interaction Z-score” value [1, 10] is reported as -0.826. For the same molecule, the “promoter activity interaction Z-score” value [1, 11] was -0.127 ± 0.14, the “promoter activity interaction Z-score” value [1, 12] was -0.414 and the “promoter activity interaction Z-score” value [1, 13] was 0.191 ± 0.32. For the same molecule, the “promoter activity interaction Z-score” value [2, 14] was -0.805 ± 0.067, the “promoter activity interaction Z-score” value [2, 15] was -0.513 ± 0.77 and the “promoter activity interaction Z-score” value [2, 16] was 0.0663 ± 0.25. The “promoter activity interaction Z-score” value [2, 17] was -0.014 ± 0.43, the “promoter activity interaction Z-score” value [2, 18] was -0.862 ± 1.1 and the “promoter activity interaction Z-score” value [2, 19] was 0.245 ± 0.6. For the same molecule, the “promoter activity interaction Z-score” value [2, 8] was -0.248 ± 0.75, the “promoter activity interaction Z-score” value [2, 9] was 0.869 ± 0.64 and the “promoter activity interaction Z-score” value [2, 10] was -1.31 ± 0.28. For the same molecule, the “promoter activity interaction Z-score” value [2, 11] was -0.148 ± 0.081, the “promoter activity interaction Z-score” value [2, 12] was -1.14 ± 0.47 and the “promoter activity interaction Z-score” value [2, 13] was -0.192 ± 0.46. The “promoter activity interaction Z-score” value [3, 14] was -0.176 ± 0.037, the “promoter activity interaction Z-score” value [3, 15] was 0.0574 ± 0.0087 and the “promoter activity interaction Z-score” value [3, 16] was 0.128 ± 0.056. The “promoter activity interaction Z-score” value [3, 17] was 0.247 ± 0.13, the “promoter activity interaction Z-score” value [3, 18] was -0.318 ± 0.11 and the “promoter activity interaction Z-score” value [3, 19] was -0.0384 ± 0.093. The “promoter activity interaction Z-score” value [3, 8] was 0.0805 ± 0.022, the “promoter activity interaction Z-score” value [3, 9] was 0.308 ± 0.14 and the “promoter activity interaction Z-score” value [3, 10] was -0.16 ± 0.27. For the same molecule, the “promoter activity interaction Z-score” value [3, 11] was -0.404 ± 0.039, the “promoter activity interaction Z-score” value [3, 12] was -0.462 ± 0.067 and the “promoter activity interaction Z-score” value [3, 13] was 0.162 ± 0.49. The “promoter activity interaction Z-score” value [4, 14] was -0.827 ± 0.069, the “promoter activity interaction Z-score” value [4, 15] was 0.61 ± 0.68 and the “promoter activity interaction Z-score” value [4, 16] was -0.223 ± 0.083. For the same molecule, the “promoter activity interaction Z-score” value [4, 17] was 0.974 ± 0.11, the “promoter activity interaction Z-score” value [4, 18] was -0.519 ± 0.51 and the “promoter activity interaction Z-score” value [4, 19] was 0.897 ± 0.19. For the same molecule, the “promoter activity interaction Z-score” value [4, 8] was 0.252 ± 0.61, the “promoter activity interaction Z-score” value [4, 9] was 0.0714 ± 0.32 and the “promoter activity interaction Z-score” value [4, 10] was -0.626 ± 0.67. For the same molecule, the “promoter activity interaction Z-score” value [4, 11] was -0.251 ± 0.16, the “promoter activity interaction Z-score” value [4, 12] was -0.791 ± 0.011 and the “promoter activity interaction Z-score” value [4, 13] was 0.133 ± 0.12.
In the case of `CCCCCCCCCCCCC[N+](C)(C)Cc1ccccc1` [Benzalkonium], the “promoter activity interaction Z-score” value [5, 20] is reported as -0.513 ± 0.068, the “promoter activity interaction Z-score” value [5, 21] is reported as -0.237 ± 0.34 and the “promoter activity interaction Z-score” value [5, 22] is reported as -0.388 ± 0.4. The “promoter activity interaction Z-score” value [5, 23] was 0.294 ± 0.89, the “promoter activity interaction Z-score” value [5, 24] was -0.16 ± 0.06 and the “promoter activity interaction Z-score” value [5, 25] was -0.795 ± 0.15. The “promoter activity interaction Z-score” value [5, 26] was -0.554 ± 0.18, the “promoter activity interaction Z-score” value [5, 27] was 0.231 ± 0.94 and the “promoter activity interaction Z-score” value [5, 28] was -0.426 ± 0.23. For the same molecule, the “promoter activity interaction Z-score” value [5, 29] was -0.878 ± 0.33, the “promoter activity interaction Z-score” value [5, 30] was -0.727 ± 0.24 and the “promoter activity interaction Z-score” value [5, 31] was 0.0433 ± 0.71. For the same molecule, the “promoter activity interaction Z-score” value [6, 20] was -0.577 ± 0.068, the “promoter activity interaction Z-score” value [6, 21] was 0.106 ± 0.047 and the “promoter activity interaction Z-score” value [6, 22] was -0.463 ± 0.11. For the same molecule, the “promoter activity interaction Z-score” value [6, 23] was -0.158 ± 0.0077, the “promoter activity interaction Z-score” value [6, 24] was -0.168 ± 0.0038 and the “promoter activity interaction Z-score” value [6, 25] was -0.194 ± 0.23. For the same molecule, the “promoter activity interaction Z-score” value [6, 26] was -0.586 ± 0.14, the “promoter activity interaction Z-score” value [6, 27] was -0.214 ± 0.035 and the “promoter activity interaction Z-score” value [6, 28] was -0.235 ± 0.61. For the same molecule, the “promoter activity interaction Z-score” value [6, 29] was -0.581 ± 0.057, the “promoter activity interaction Z-score” value [6, 30] was -0.529 ± 0.065 and the “promoter activity interaction Z-score” value [6, 31] was -0.255 ± 0.23. For the same molecule, the “promoter activity interaction Z-score” value [7, 20] was -0.76 ± 0.023, the “promoter activity interaction Z-score” value [7, 21] was 0.0652 ± 0.0013 and the “promoter activity interaction Z-score” value [7, 22] was 0.0861 ± 0.12. For the same molecule, the “promoter activity interaction Z-score” value [7, 23] was 0.559 ± 0.1, the “promoter activity interaction Z-score” value [7, 24] was -0.0239 ± 0.31 and the “promoter activity interaction Z-score” value [7, 25] was 0.0187 ± 0.025. For the same molecule, the “promoter activity interaction Z-score” value [7, 26] was -0.0547 ± 0.088, the “promoter activity interaction Z-score” value [7, 27] was 0.312 ± 0.19 and the “promoter activity interaction Z-score” value [7, 28] was -0.0221 ± 0.06. For the same molecule, the “promoter activity interaction Z-score” value [7, 29] was 0.112 ± 0.063, the “promoter activity interaction Z-score” value [7, 30] was -0.178 ± 0.013 and the “promoter activity interaction Z-score” value [7, 31] was 0.584 ± 0.26. For the same molecule, the “promoter activity interaction Z-score” value [1, 20] was -0.908 ± 0.23, the “promoter activity interaction Z-score” value [1, 21] was -0.356 ± 0.42 and the “promoter activity interaction Z-score” value [1, 22] was -1.25 ± 0.58. For the same molecule, the “promoter activity interaction Z-score” value [1, 23] was -0.386 ± 0.51, the “promoter activity interaction Z-score” value [1, 24] was -0.513 ± 0.059 and the “promoter activity interaction Z-score” value [1, 25] was -0.652 ± 0.036. For the same molecule, the “promoter activity interaction Z-score” value [1, 26] was -1.38 ± 0.51, the “promoter activity interaction Z-score” value [1, 27] was -0.498 ± 0.53 and the “promoter activity interaction Z-score” value [1, 28] was -0.731 ± 0.65. The “promoter activity interaction Z-score” value [1, 29] was -1.05 ± 0.44, the “promoter activity interaction Z-score” value [1, 30] was -1.75 ± 0.21 and the “promoter activity interaction Z-score” value [1, 31] was -0.339 ± 0.55. The “promoter activity interaction Z-score” value [2, 20] was -1.53 ± 0.13, the “promoter activity interaction Z-score” value [2, 21] was -0.233 ± 0.25 and the “promoter activity interaction Z-score” value [2, 22] was -0.222 ± 1.1. The “promoter activity interaction Z-score” value [2, 23] was -0.27 ± 0.21, the “promoter activity interaction Z-score” value [2, 24] was -0.668 ± 0.089 and the “promoter activity interaction Z-score” value [2, 25] was -0.453 ± 0.016. For the same molecule, the “promoter activity interaction Z-score” value [2, 26] was -0.648 ± 0.67, the “promoter activity interaction Z-score” value [2, 27] was -0.627 ± 0.58 and the “promoter activity interaction Z-score” value [2, 28] was -0.364 ± 0.19. The “promoter activity interaction Z-score” value [2, 29] was -0.432 ± 0.13, the “promoter activity interaction Z-score” value [2, 30] was -0.777 ± 0.35 and the “promoter activity interaction Z-score” value [2, 31] was -0.0429 ± 0.032. The “promoter activity interaction Z-score” value [3, 20] was -0.311 ± 0.12, the “promoter activity interaction Z-score” value [3, 21] was 0.435 ± 0.12 and the “promoter activity interaction Z-score” value [3, 22] was 0.153 ± 0.081. For the same molecule, the “promoter activity interaction Z-score” value [3, 23] was 0.8 ± 0.97, the “promoter activity interaction Z-score” value [3, 24] was -0.00893 ± 0.087 and the “promoter activity interaction Z-score” value [3, 25] was 0.517 ± 0.017. The “promoter activity interaction Z-score” value [3, 26] was -0.0801 ± 0.15, the “promoter activity interaction Z-score” value [3, 27] was 0.388 ± 0.66 and the “promoter activity interaction Z-score” value [3, 28] was -0.156 ± 0.16. The “promoter activity interaction Z-score” value [3, 29] was 0.256 ± 0.12, the “promoter activity interaction Z-score” value [3, 30] was -0.261 ± 0.034 and the “promoter activity interaction Z-score” value [3, 31] was 0.23 ± 0.41. The “promoter activity interaction Z-score” value [4, 20] was -0.208 ± 0.53, the “promoter activity interaction Z-score” value [4, 21] was 1.08 ± 0.12 and the “promoter activity interaction Z-score” value [4, 22] was 1.06 ± 0.98. For the same molecule, the “promoter activity interaction Z-score” value [4, 23] was 0.966 ± 0.54, the “promoter activity interaction Z-score” value [4, 24] was -0.106 ± 0.92 and the “promoter activity interaction Z-score” value [4, 25] was 1.89 ± 1.1. The “promoter activity interaction Z-score” value [4, 26] was -0.289 ± 0.39, the “promoter activity interaction Z-score” value [4, 27] was 0.246 ± 0.11 and the “promoter activity interaction Z-score” value [4, 28] was 0.0455 ± 1.8. For the same molecule, the “promoter activity interaction Z-score” value [4, 29] was 0.506 ± 0.55, the “promoter activity interaction Z-score” value [4, 30] was -0.0996 ± 0.22 and the “promoter activity interaction Z-score” value [4, 31] was 1.32 ± 2. The “promoter activity interaction Z-score” value ([4]; 14.9 µg/ml, genetic background: ΔsoxS) was 1.08 ± 0.5.

Reference: the supplement of paper PMC12282887
